Screens as filed in PubChem BioAssay.
A selection: hits, their analogues and other compounds. The true share with any hit is near 3.9%.
CASP6 VEID inh – human caspase-6 inhibitors, primary screen, biochemical, VEID-R110 fluorescence, single point, set 2. purified caspase-6, Z-VEID-R110 cleavage fluorescence. inhibition, % at 12.5 µM. 350,000 tested, 0.53% active. P55212. AID 686996, 2013;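 active = mean inhibition across replicates at least about 35%, with every replicate also reaching that limit, limit read from the data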;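 also: 0% = median of neutral control wells and 100% = no fluorescence left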
Glyco luc inh – increase of ERlucT glycosylation luciferase signal, primary screen, N-linked glycosylation inhibitor project, D54 ERlucT cells, luminescence, set 2. AID 588692, 2011. reporter increase, % at 12.5 µM. D54 ERlucT glycosylation luciferase reporter, 24 h; percent of 100 nM tunicamycin response. 360,000 tested, 0.23% active;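 active = mean luciferase reporter signal, scaled so untreated is 0 and the glycosylation-blocking control 100, at or above a set limit in every replicate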;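 also: luciferase carries N-glycosylation sites so blocking glycosylation raises the light; 0% = median of neutral control wells and 100% = median of 100 nM tunicamycin wells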
CDK5 p35 inh – inhibitors of human CDK5/p35 kinase, primary screen, biochemical, single concentration | Cyclin-dependent kinase 5 (Homo sapiens) + Cyclin-dependent kinase 5 activator 1 (Homo … | Recombinant CDK5/p35, ADP-Glo luminescence, 60 min | inhibition, % at 10 µM | 330,000 tested, 0.01% active | AID 488839, 2010;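 active = highest replicate inhibition of at least 50% and at least 75% of replicates reaching 50%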;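 also: plate controls were DMSO neutral control for no effect and GW8510 at 10 µM for full effect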
Target sequence (Q00535 whole entry, looked up): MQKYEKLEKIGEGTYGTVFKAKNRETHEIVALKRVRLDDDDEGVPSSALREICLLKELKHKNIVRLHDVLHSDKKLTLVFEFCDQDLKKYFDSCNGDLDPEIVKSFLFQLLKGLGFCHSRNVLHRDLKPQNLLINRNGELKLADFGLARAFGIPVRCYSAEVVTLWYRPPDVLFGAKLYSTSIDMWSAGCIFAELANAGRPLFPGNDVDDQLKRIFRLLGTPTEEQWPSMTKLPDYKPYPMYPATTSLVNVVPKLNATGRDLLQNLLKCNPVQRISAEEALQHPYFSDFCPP
Target sequence (Q15078 whole entry, looked up): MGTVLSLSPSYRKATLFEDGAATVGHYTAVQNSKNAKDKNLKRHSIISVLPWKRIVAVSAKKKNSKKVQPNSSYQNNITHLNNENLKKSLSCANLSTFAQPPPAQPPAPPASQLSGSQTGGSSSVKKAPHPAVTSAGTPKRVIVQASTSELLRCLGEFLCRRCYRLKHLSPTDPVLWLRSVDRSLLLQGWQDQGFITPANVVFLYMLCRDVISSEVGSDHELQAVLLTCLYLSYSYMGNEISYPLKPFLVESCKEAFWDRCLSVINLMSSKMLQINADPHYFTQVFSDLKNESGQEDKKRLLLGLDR
Mot1-301 SUMO – yeast Mot1-301 growth rescue at high temperature, primary screen, SUMOylation pathway inhibitor project, S. cerevisiae, ATP luminescence, 38.5C; S. cerevisiae Mot1-301 growth rescue; percent above DMSO median, 100 means doubled; growth rescue, % at 18.8 µM; 320,000 tested, 1% active;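 active = every valid replicate shows activation above 250% relative to neutral control wells; inactive = the rest, any valid replicate at or below 250%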;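 also: OY570 slx delta 5 strain wells were the positive control but not used for scaling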
NSD2 HMT inh – NSD2 histone methyltransferase inhibitors, primary screen, biochemical, AlphaScreen, single concentration, set 2; Histone-lysine N-methyltransferase NSD2 (Homo sapiens), O96028; NSD2 peptide methylation, 120 min; inhibition, % at 12.5 µM; 310,000 tested, 0.54% active; in the data active = inhibition above about 50%
ALR H2O2 inh – inhibitors of human ALR sulfhydryl oxidase, primary screen, biochemical, H2O2 detection, HRP-luminol luminescence, single point; FAD-linked sulfhydryl oxidase ALR (Homo sapiens), P55789; purified ALR, DTT oxidation; inhibition, % (test concentration not listed); 290,000 tested, 3.8% active; AID 485317, 2010;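 active = mean replicate inhibition above about 79%, with every replicate also reaching it, limit read from the data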
* hit, by the source's call.

What do the screens show for `CCC(C)(C)C(=O)O[C@H]1C[C@@H](C)C=C2C=C[C@H](C)[C@H](CC[C@@H]3C[C@@H](O)CC(=O)O3)[C@H]21`?
CASP6 VEID inh: 1; Glyco luc inh: 45*; CDK5 p35 inh: 0; Mot1-301 SUMO: -21; ALR H2O2 inh: -15

Results for CCOC(=O)C(=O)NNc1ccc(C)cc1 ?
Glyco luc inh: 3; CDK5 p35 inh: -3; Mot1-301 SUMO: 146; NSD2 HMT inh: 2; ALR H2O2 inh: 100*

How did C[C@H]1CN([C@@H](C)CO)C(=O)c2cc(C#CCC3CCCC3)cnc2O[C@@H]1CN(C)C(=O)CN(C)C do in these assays?
CASP6 VEID inh: -8

Results for CN(C)c1ccc(CN2CCCC(O)C2)cc1 (stereo unspecified) ?
Glyco luc inh: 0; CDK5 p35 inh: 0; Mot1-301 SUMO: -20; NSD2 HMT inh: -1; ALR H2O2 inh: 97*

What do the screens show for `CC(C)NC(=O)N(C)C[C@@H]1Oc2ccc(NS(=O)(=O)c3ccc(F)cc3)cc2C(=O)N([C@@H](C)CO)C[C@H]1C`?
CASP6 VEID inh: 1

What do the screens show for `CCc1ccc(CN(Cc2cccnc2)C(=O)/C=C/c2ccc(OC)cc2)cc1`?
CASP6 VEID inh: 98*; Glyco luc inh: -5; CDK5 p35 inh: -1; Mot1-301 SUMO: 856; NSD2 HMT inh: 5; ALR H2O2 inh: 2

What do the screens show for `Cc1ccc(C(=O)OC(C)C(=O)NCc2ccc3c(c2)OCO3)cc1S(=O)(=O)N1CCOCC1` (stereo unspecified)?
CASP6 VEID inh: 7; Glyco luc inh: 2; CDK5 p35 inh: 1; Mot1-301 SUMO: -7; NSD2 HMT inh: 0; ALR H2O2 inh: -10

What do the screens show for `CO[C@@H]1CN(C)C(=O)c2ccc(NS(C)(=O)=O)cc2OC[C@H](C)N(CC2CCOCC2)C[C@@H]1C`?
CASP6 VEID inh: 1

How did CCN1C(=O)c2cccc3c(S(=O)(=O)Nc4ccncc4)ccc1c23 do in these assays?
Glyco luc inh: 4; CDK5 p35 inh: -2; Mot1-301 SUMO: 5; NSD2 HMT inh: -1; ALR H2O2 inh: -8

How did CO[C@@H]1CN(C)C(=O)c2cc(NC(=O)NC3CCCCC3)ccc2OC[C@@H](C)N(C(C)=O)C[C@@H]1C do in these assays?
CASP6 VEID inh: -1

Results for CCN(CC)CCC(c1ccc(N(C)C)cc1)c1c(OC)cc(OC)c2ccc(=O)oc12 (stereo unspecified) ?
Glyco luc inh: -2; CDK5 p35 inh: -2; Mot1-301 SUMO: -19; ALR H2O2 inh: 99*

Results for O=C(c1ccccc1)N1CCN(c2ncccn2)CC1 ?
CASP6 VEID inh: 2; Glyco luc inh: 2; CDK5 p35 inh: -2; Mot1-301 SUMO: 18; NSD2 HMT inh: -5; ALR H2O2 inh: -12

What do the screens show for `CCOc1ccc(CCNC(=O)CCS(=O)(=O)c2ccc(OC)cc2)cc1OCC`?
CASP6 VEID inh: 38*; Glyco luc inh: 2; CDK5 p35 inh: -2; Mot1-301 SUMO: -1; NSD2 HMT inh: 21; ALR H2O2 inh: -1

How did NS(=O)(=O)c1ccc(NC(=O)C2Cc3ccccc3CN2C(=O)c2ccco2)cc1 (stereo unspecified) do in these assays?
CASP6 VEID inh: 45*; Glyco luc inh: 2; CDK5 p35 inh: 0; Mot1-301 SUMO: 3; NSD2 HMT inh: 7; ALR H2O2 inh: -30

What do the screens show for `Cc1ccc(NC(=O)Nc2cccs2)nc1`?
Glyco luc inh: 2; CDK5 p35 inh: 1; Mot1-301 SUMO: -7; NSD2 HMT inh: 2; ALR H2O2 inh: 98*

Results for CC(=O)NCCC(=O)Nc1sc2c(c1-c1nc3ccccc3[nH]1)CCCC2 ?
Glyco luc inh: 4; CDK5 p35 inh: 1; NSD2 HMT inh: 0; ALR H2O2 inh: 98*

Results for CN(CC(=O)Nc1ccc(N2CCOCC2)cc1)C(=O)c1cc(F)c(F)cc1Cl ?
CASP6 VEID inh: -3; Glyco luc inh: 1; CDK5 p35 inh: -1; Mot1-301 SUMO: -20; NSD2 HMT inh: 4; ALR H2O2 inh: 61

What do the screens show for `COc1cccc(CNc2nc3ccccc3n2CCN2CCCCC2)c1`?
Glyco luc inh: -4; CDK5 p35 inh: 0; Mot1-301 SUMO: 7; NSD2 HMT inh: 7; ALR H2O2 inh: 99*

Results for N#CCC(=O)Nc1sc2c(c1C(N)=O)CCCC2 ?
CASP6 VEID inh: 0; Glyco luc inh: 1; CDK5 p35 inh: -7; Mot1-301 SUMO: 4; ALR H2O2 inh: 90*

How did Cc1ccnc(SCC(=O)Nc2cc(C)on2)n1 do in these assays?
CASP6 VEID inh: 2; Glyco luc inh: 2; CDK5 p35 inh: -3; Mot1-301 SUMO: -2; NSD2 HMT inh: 0; ALR H2O2 inh: -25

Results for O=C(COC(=O)CNC(=O)c1ccc(Cl)c([N+](=O)[O-])c1)NNC(=O)c1cccs1 ?
CASP6 VEID inh: 3; Glyco luc inh: 1; CDK5 p35 inh: 0; NSD2 HMT inh: 0

What do the screens show for `Nc1ccc(N2CCOCC2)c2nonc12`?
CASP6 VEID inh: 83*; Glyco luc inh: 0; CDK5 p35 inh: -1; Mot1-301 SUMO: -3; ALR H2O2 inh: 67

What do the screens show for `COc1ccccc1NC(C)C(=O)Nc1ccc(C(C)=O)cc1` (stereo unspecified)?
CASP6 VEID inh: -3; Glyco luc inh: 3; CDK5 p35 inh: 2; Mot1-301 SUMO: 7; NSD2 HMT inh: 0; ALR H2O2 inh: 99*

Results for Cc1ccc(NC(NC(=O)c2ccccn2)C(Cl)(Cl)Cl)cc1 (stereo unspecified) ?
Glyco luc inh: 1; CDK5 p35 inh: -1; Mot1-301 SUMO: 18; NSD2 HMT inh: 0; ALR H2O2 inh: 99*

How did C[C@H](O)C#Cc1ccc([C@@H]2[C@H](CO)N3CCCCN(C(=O)c4cccc(F)c4)C[C@@H]23)cc1 do in these assays?
CASP6 VEID inh: 1

What do the screens show for `COc1ccc(C(=O)CCN2CCc3cc(OC)c(OC)cc3C2)cc1`?
CASP6 VEID inh: 0; Glyco luc inh: -4; CDK5 p35 inh: 0; Mot1-301 SUMO: -12; NSD2 HMT inh: -1; ALR H2O2 inh: 98*

How did COc1ccc(NC(=O)Nc2ccc3c(c2)CC(=O)N([C@@H](C)CO)C[C@@H](C)[C@@H](CN(C)S(=O)(=O)c2ccc(OC)cc2)O3)cc1 do in these assays?
CASP6 VEID inh: 1

What do the screens show for `C[C@H](CO)N1C[C@H](C)[C@H](CN(C)Cc2ccc(C(=O)O)cc2)Oc2ccc(NS(C)(=O)=O)cc2CC1=O`?
CASP6 VEID inh: -1
